According to PubChem BioAssay (Tox21):
Where “and” joins values, the source holds several entries; their conditions need not be identical. Equal entries are not always repeated. Inconclusive results are not listed. Where a call stands in place of a potency, no number is given. Where a structure was tested more than once in an assay, its records may differ in their call. Calls of active or inactive are those of the source. Unless noted, calls follow the shape of the dose curve; as a rule, active = well fitted curve in the direction sought with a large enough effect in the repeat runs; inconclusive = weak or mixed curves; inactive = no such curve, though single readings can be large; an effect the other way counts as inactive or inconclusive.

Experiments:
[1] = qHTS assay to identify small molecule antagonists of the glucocorticoid receptor (GR) signaling pathway - cell viability counter screen (AID 720693); also: nearly all actives have a fitted effect of over 55% in size; also: potency is read from the fitted curve at half-maximal effect
[2] = qHTS assay for identifying genotoxic compounds that show differential cytotoxicity against isogenic chicken DT40 cell lines with known DNA damage response pathways - wild type cell line (AID 743012); also: nearly all actives have a fitted effect of over 60% in size; also: potency is read from the fitted curve at half-maximal effect
How it was run: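 Wild-type DT40 cells (300/well) exposed to compounds for 40 hours at 37 C/5% CO2. Viability read by CellTiter-Glo luminescence after 30 min at room temperature.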

[3] = qHTS assay for identifying genotoxic compounds that show differential cytotoxicity against isogenic chicken DT40 cell lines with known DNA damage response pathways - Rev3 mutant cell line (AID 743014); also: nearly all actives have a fitted effect of over 55% in size; also: potency is read from the fitted curve at half-maximal effect
[4] = qHTS assay for identifying genotoxic compounds that show differential cytotoxicity against isogenic chicken DT40 cell lines with known DNA damage response pathways - Rad54/Ku70 mutant cell line (AID 743015); also: nearly all actives have a fitted effect of over 60% in size; also: potency is read from the fitted curve at half-maximal effect
[5] = qHTS assay to identify small molecule antagonists of the androgen receptor (AR) signaling pathway - cell viability counter screen (AID 743033; also: nearly all actives have a fitted effect of over 45% in size; also: potency is read from the fitted curve at half-maximal effect)
[6] = qHTS assay to identify small molecule antagonists of the androgen receptor (AR) signaling pathway using the MDA cell line - cell viability counter screen (AID 743041; also: nearly all actives have a fitted effect of over 45% in size; also: potency is read from the fitted curve at half-maximal effect)
How it was run: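 MDA-kb2 AR-luc cells (MMTV-luciferase, AR/GR responsive) treated with compounds plus R1881 agonist for 16 h at 37C. CellTiter-Fluor added at 15.5 h; fluorescence read after 30 min in the same wells.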

[7] = biological target: Androgen receptor (Homo sapiens) (UniProt P10275); assay: qHTS assay to identify small molecule antagonists of the androgen receptor (AR) signaling pathway (AID 743035; active = well fitted inhibition curve with a large enough effect in the signal ratio in the repeat runs, not every such curve was filed as active; the % refers to the signal ratio; also: potency is read from the fitted curve at half-maximal effect)
How it was run: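 HEK293 cells stably carrying UAS-beta-lactamase reporter, 2,000/well, given compounds plus R1881 agonist and incubated 16 h at 37C. LiveBLAzer B/G FRET substrate then added for 2 h at room temperature before fluorescence reading.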

[8] = biological target: Androgen receptor (Homo sapiens) (UniProt P10275); assay: qHTS assay to identify small molecule agonists of the androgen receptor (AR) signaling pathway (AID 743036; active = well fitted activation curve with a large enough effect in the signal ratio in the repeat runs, with a control signal flat, not every such curve was filed as active; the % refers to the signal ratio)
How it was run: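 Fluorescence from a beta-lactamase FRET substrate served as read-out in AR-UAS-bla GripTite HEK293 cells. Cells were treated with DMSO-dissolved compounds for 16 h at 37C, then with LiveBLAzer B/G substrate for 2 h at room temperature.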

[9] = biological target: Androgen receptor (Homo sapiens) (UniProt P10275); assay: qHTS assay to identify small molecule agonists of the androgen receptor (AR) signaling pathway using the MDA cell line (AID 743040; also: nearly all actives have a fitted effect of over 20% in size)
How it was run: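 MDA-kb2 breast carcinoma cells carrying MMTV-luciferase (responsive to AR and GR), plated 5 h then treated 16 h with compounds at 37C, 0% CO2. Read-out was ONE-Glo luminescence after 30 min at room temperature.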

[10] = biological target: Androgen receptor (Homo sapiens) (UniProt P10275); assay: qHTS assay to identify small molecule antagonists of the androgen receptor (AR) signaling pathway using the MDA cell line (AID 743042; also: nearly all actives have a fitted effect of over 55% in size; also: potency is read from the fitted curve at half-maximal effect)
How it was run: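 MDA-kb2 breast carcinoma cells carrying MMTV-luciferase (AR/GR responsive) were co-treated with compounds and the agonist R1881 for 16 h at 37C. Inhibition read as ONE-Glo luminescence; CellTiter-Fluor fluorescence measured in parallel for cytotoxicity.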

Androgen receptor (Homo sapiens), sequence (P10275 whole entry, looked up): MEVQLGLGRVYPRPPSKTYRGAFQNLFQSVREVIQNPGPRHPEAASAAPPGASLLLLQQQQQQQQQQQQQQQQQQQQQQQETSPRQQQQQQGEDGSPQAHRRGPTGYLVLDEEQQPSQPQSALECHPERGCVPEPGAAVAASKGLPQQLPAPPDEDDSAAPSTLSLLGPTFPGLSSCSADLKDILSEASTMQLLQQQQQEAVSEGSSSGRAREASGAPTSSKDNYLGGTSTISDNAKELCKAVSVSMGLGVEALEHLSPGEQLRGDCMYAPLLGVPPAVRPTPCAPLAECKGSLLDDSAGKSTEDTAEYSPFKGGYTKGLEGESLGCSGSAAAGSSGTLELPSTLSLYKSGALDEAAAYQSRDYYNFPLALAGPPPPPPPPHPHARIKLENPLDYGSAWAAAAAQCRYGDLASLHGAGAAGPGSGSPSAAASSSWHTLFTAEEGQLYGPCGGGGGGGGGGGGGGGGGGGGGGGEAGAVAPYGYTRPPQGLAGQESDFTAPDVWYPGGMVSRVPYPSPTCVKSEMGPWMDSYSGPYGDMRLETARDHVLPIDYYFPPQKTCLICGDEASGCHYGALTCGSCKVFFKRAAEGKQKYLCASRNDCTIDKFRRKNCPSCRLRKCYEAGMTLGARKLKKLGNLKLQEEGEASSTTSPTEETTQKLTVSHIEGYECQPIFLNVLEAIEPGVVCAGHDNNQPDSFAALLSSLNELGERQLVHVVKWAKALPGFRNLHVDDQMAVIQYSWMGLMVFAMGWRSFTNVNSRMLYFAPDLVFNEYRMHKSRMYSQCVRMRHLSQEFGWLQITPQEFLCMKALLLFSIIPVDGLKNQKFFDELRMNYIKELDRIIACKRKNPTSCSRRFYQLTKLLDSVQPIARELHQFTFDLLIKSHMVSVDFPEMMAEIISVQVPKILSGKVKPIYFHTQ

Compound	Potency [1]	Potency [2]	Potency [3]	Potency [4]	Potency [5]	Potency [6]	Potency [7]	outcome [8]	outcome [9]	Potency [10]
O[C@@H]1CO[C@H]2[C@@H]1OC[C@@H]2O	inactive	inactive	inactive	inactive	inactive	inactive	–	–	–	–
C=C1C[C@@]23CC[C@H]4[C@@](C)(CCC[C@@]4(C)C(=O)O[C@@H]4O[C@H](CO)[C@@H](O)[C@H](O)[C@H]4O)[C@@H]2CC[C@]1(O[C@@H]1O[C@H](CO)[C@@H](O)[C@H](O[C@@H]2O[C@H](CO)[C@@H](O)[C@H](O)[C@H]2O)[C@H]1O[C@@H]1O[C@H](CO)[C@@H](O)[C@H](O)[C@H]1O)C3	inactive	inactive	inactive	inactive	inactive	inactive	inactive	inactive	inactive	inactive
NCCNCCO	inactive	inactive	inactive	inactive	inactive	inactive	–	–	–	–
CN1CCCC(n2nc(Cc3ccc(Cl)cc3)c3ccccc3c2=O)CC1 (configuration not stated)	inactive	11.9 µM (active)	21.1 µM (active)	16.8 µM (active)	inactive	–	–	–	–	–
NNC(=O)CP(=O)(c1ccccc1)c1ccccc1	inactive	inactive	inactive	inactive	inactive	–	–	–	–	–
C=C(C)[C@@H]1CCC2=CCC[C@@H](C)[C@]2(C)C1	inactive	27.3 µM (active)	27.3 µM (active)	15.4 µM (active)	inactive	inactive	inactive	inactive	inactive	inactive
CCc1ccccc1	inactive	inactive	inactive	inactive	inactive	inactive	–	–	–	–
c1ccc2c(c1)CCc1ccccc1N2	inactive	inactive	–	–	–	–	–	–	–	–
Cc1c(C)c2c(c(C)c1OC(=O)CCC(=O)OCCO)CC[C@@](C)(CCC[C@H](C)CCC[C@H](C)CCCC(C)C)O2	21.3 µM (active)	11.9 µM (active)	10.6 µM (active)	11.9 µM (active)	inactive	–	–	–	–	–
CCCCCCC(C)(C)C(=O)O	inactive	inactive	inactive	inactive	inactive	inactive	–	inactive	inactive	inactive
NC1[C@H]2CN(c3nc4c(cc3F)c(=O)c(C(=O)O)cn4-c3ccc(F)cc3F)C[C@@H]12 (some centres not stated)	inactive	4.73 µM (active)	6.68 µM (active)	7.5 µM (active)	inactive	inactive	–	–	inactive	inactive
CN(C)CCN1C(=O)c2ccccc2N(C)c2ccccc21	inactive	inactive	inactive	inactive	inactive	inactive	–	–	–	–
OCCN1CCN(CCCN2c3ccccc3Sc3ccc(Cl)cc32)CC1	inactive	3.59 µM (active)	2.85 µM (active)	4.52 µM (active)	4.56 µM (active)	inactive	–	–	–	–
c1csc(SSc2cccs2)c1	inactive	12.2 µM (active)	6.86 µM (active)	10.9 µM (active)	38.9 µM (active)	inactive	–	–	–	–
Cc1cc(C)cc(N)c1	inactive	inactive	inactive	inactive	inactive	inactive	inactive	inactive	inactive	inactive
CC1CC(C)C(=O)C1=O (configuration not stated)	inactive	inactive	inactive	inactive	inactive	inactive	–	–	–	–
C[C@]1(Cn2ccnn2)[C@H](C(=O)O)N2C(=O)C[C@H]2S1(=O)=O	inactive	inactive	inactive	inactive	inactive	inactive	–	–	–	–
COc1cc(C(=O)NC2CCN(C)CC2)ccc1Nc1ncc2c(n1)N(C1CCCC1)CC(F)(F)C(=O)N2C	22.5 µM (active)	0.0044 µM (active)	0.0025 µM (active)	0.0056 µM (active)	15.9 µM (active)	62.8 µM (active)	0.0032 µM (active)	–	inactive	–
Cc1cscn1	inactive	inactive	inactive	inactive	inactive	inactive	–	inactive	inactive	inactive
CC(C)c1nc(CN(C)C(=O)N[C@H](C(=O)N[C@@H](Cc2ccccc2)C[C@H](O)[C@H](Cc2ccccc2)NC(=O)OCc2cncs2)C(C)C)cs1	inactive	inactive and 23.7 µM (active)	inactive	23.7 µM (active)	inactive	inactive	–	–	–	–
C=CC(=O)[O-].C=CC(=O)[O-].[Zn+2]	inactive	inactive	inactive	inactive	inactive	inactive	–	–	–	–
CC1(C)[C@H](C(=O)O)N2C(=O)C[C@H]2S1(=O)=O	inactive	inactive	inactive	inactive	inactive	inactive	–	–	–	–
CC(C)(C)C(=O)C(=O)O	inactive	inactive	inactive	inactive	inactive	inactive	–	–	–	–
C[C@@]12CCC[C@H]1[C@@H]1CC[C@H]3C[C@@H](O)CC[C@]3(C)[C@H]1CC2	inactive	inactive	inactive	inactive	inactive	inactive	–	–	–	–
CCCCCCCCN	inactive	inactive	inactive	inactive	inactive	inactive	–	–	–	–
FC(F)(F)c1ccccc1Cl	inactive	inactive	inactive	inactive	inactive	inactive	–	–	–	–
CCCCOc1ccc(OCCCN2CCOCC2)cc1	inactive	2.54 µM (active)	1.01 µM (active)	2.27 µM (active)	inactive	inactive	–	–	–	–

Compound	Potency [1]	Potency [2]	Potency [3]	Potency [4]	Potency [5]	Potency [6]	Potency [7]	outcome [8]	outcome [9]	Potency [10]
CN1C(=O)N(c2ccccc2Br)Cc2cnc(Nc3ccc4c(c3)OCC(CO)O4)nc21 (configuration not stated)	13.8 µM (active)	7.7 µM (active)	9.69 µM (active)	6.86 µM (active)	43.6 µM (active)	–	–	–	–	–
Oc1ccc(Cl)c2cccnc12	inactive	2.98 µM (active)	4.22 µM (active)	6.68 µM (active)	13.4 µM (active)	–	19 µM (active)	inactive	inactive	9.44 µM (active)
CC(=O)OCC[N+](C)(C)C	inactive	inactive	inactive	inactive	inactive	inactive	–	–	–	–
CCCC(=O)C(=O)O	inactive	inactive	inactive	inactive	inactive	inactive	–	–	–	–
CC(=O)OCCN(CCOC(C)=O)c1ccc(N=Nc2ccc([N+](=O)[O-])cc2C#N)cc1	inactive	61.1 µM (active)	30.6 µM (active)	30.6 µM (active)	inactive	inactive	–	–	–	–
O=C1NC(=O)c2cc([N+](=O)[O-])ccc21	inactive	inactive	inactive	inactive	inactive	inactive	inactive	–	inactive	inactive
CC(=O)Oc1ccc([N+](=O)[O-])cc1CCl	inactive	8.63 µM (active)	1.72 µM (active)	3.86 µM (active)	inactive	54.5 µM (active)	–	–	–	–
CC(=O)OCC(=O)NCCCOc1cccc(CN2CCCCC2)c1	inactive	inactive	inactive	inactive	inactive	inactive	inactive	inactive	inactive	inactive
CC(CO)CO	inactive	inactive	inactive	inactive	inactive	inactive	–	–	–	–
Cc1cccc(N(C)C(=S)Oc2ccc3c(c2)CCC3)c1	inactive	–	–	–	–	–	–	–	–	–
O=[N+]([O-])c1ccc(Nc2ccc(Nc3ccccc3)c(S(=O)(=O)O)c2)c([N+](=O)[O-])c1	inactive	inactive	inactive	inactive	inactive	inactive	–	–	–	–
CCCCCC[C@@H](O)C/C=C\CCCCCCCC(=O)OCC(O)CO (some centres not stated)	inactive	inactive	–	inactive	inactive	inactive	inactive	inactive	inactive	inactive
O=C1c2ccccc2C(=O)N1CCc1noc(-c2ccc(CN3CCCCCC3)s2)n1	inactive	49.9 µM (active)	39.7 µM (active)	39.7 µM (active)	–	inactive	–	–	–	–
NC(=O)c1ccncc1	inactive	inactive	–	inactive	inactive	inactive	inactive	inactive	inactive	inactive
c1ccc(C[n+]2cccc3ccccc32)cc1	inactive	54.5 µM (active)	27.3 µM (active)	27.3 µM (active)	–	61.1 µM (active)	–	–	–	–
COc1cc(C(=O)NCCCCCC(=O)O)cc(OC)c1OC	inactive	inactive	–	inactive	inactive	inactive	–	–	–	–
CC(C)C[C@H](NC(=O)[C@H](CCc1ccccc1)NC(=O)CN1CCOCC1)C(=O)N[C@@H](Cc1ccccc1)C(=O)N[C@@H](CC(C)C)C(=O)[C@@]1(C)CO1	5.35 µM (active)	0.0119 µM (active)	0.0168 µM (active)	0.0119 µM (active)	–	inactive	–	–	–	–
Nc1ncnc2c1ncn2[C@H]1CC[C@@H](CO)O1	inactive	26.6 µM (active)	inactive	23.7 µM (active)	inactive	inactive	–	–	–	–
CN1CCCC(CC2c3ccccc3Sc3ccccc32)C1 (configuration not stated)	inactive	5.07 µM (active)	7.17 µM (active)	8.04 µM (active)	–	inactive	–	–	–	–
Cc1[nH]cnc1CN1CCc2c(c3ccccc3n2C)C1=O	inactive	inactive	inactive	inactive	inactive	inactive	–	–	–	–
CO[C@]1(NC(=O)CSC(F)F)C(=O)N2C(C(=O)O)=C(CSc3nnnn3CCO)CO[C@H]21	inactive	inactive	inactive	inactive	inactive	inactive	–	–	–	–
Oc1cccc(O)c1O	inactive	26.6 µM (active)	48.1 µM (active)	–	inactive	inactive	–	–	–	–
CCCCCCCC/C=C\CCCCCCCCO	inactive	inactive	–	inactive	inactive	inactive	–	–	–	–
CCOC(=O)OC(C)OC(=O)[C@@H]1N2C(=O)[C@@H](NC(=O)[C@H](N)c3ccccc3)[C@H]2SC1(C)C (some centres not stated)	inactive	inactive	inactive	inactive	–	inactive	–	–	–	–
CC(=O)c1ccc([N+](=O)[O-])cc1	inactive	inactive	inactive	inactive	inactive	inactive	–	–	–	–
C1COC1	inactive	inactive	–	inactive	inactive	inactive	inactive	inactive	–	inactive
